Laboratory results published in PubChem BioAssay AID777 (Sanford-Burnham Center for Chemical Genomics, 2007).
The campaign covered roughly 96,000 compounds. About 19,000 (20%) were called active. Only a sample is shown. Values without a mark were called inactive.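 How the source made its calls: active means blocking of liver enzyme CYP2C9 beyond about 50% at 5 µM (limit read from the data); inactive means the rest.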

What follows are molecules tested against Cytochrome P450 2C9 (Homo sapiens) (UniProt P11712) (assay: blockers of cytochrome P450 2C9 activity – biochemical, luminescence, ADME assay, primary screen (AID 777)). Conditions: CYP2C9 Supersomes, luciferin-H conversion, at 5 µM, active compounds read high.
Chain of Cytochrome P450 2C9 (Homo sapiens) (P11712 whole entry, looked up): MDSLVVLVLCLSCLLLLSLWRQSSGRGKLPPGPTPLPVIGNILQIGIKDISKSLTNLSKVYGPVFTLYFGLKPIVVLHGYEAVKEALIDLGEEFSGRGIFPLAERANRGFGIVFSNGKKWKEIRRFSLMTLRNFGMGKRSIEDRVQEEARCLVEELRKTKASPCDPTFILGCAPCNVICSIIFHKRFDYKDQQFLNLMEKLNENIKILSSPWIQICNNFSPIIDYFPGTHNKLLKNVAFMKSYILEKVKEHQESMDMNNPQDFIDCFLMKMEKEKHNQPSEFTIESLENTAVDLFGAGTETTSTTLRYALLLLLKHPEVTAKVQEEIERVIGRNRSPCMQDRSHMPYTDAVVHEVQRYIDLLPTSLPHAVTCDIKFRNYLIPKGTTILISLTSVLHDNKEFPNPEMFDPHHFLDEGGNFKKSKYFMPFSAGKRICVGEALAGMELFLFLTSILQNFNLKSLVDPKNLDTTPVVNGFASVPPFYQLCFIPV

Compound	inhibition
Cc1c2cn[nH]c(=O)c2c(C)n1Cc1ccc(F)cc1	6.2%
CCCc1[nH]nc2c1C(c1ccc(OC)c(Cn3nc(C)c(Br)c3C)c1)C(C#N)=C(N)O2 (configuration not stated)	11.8%
Cc1ccc(S(=O)(=O)n2nc(OC(=O)C(C)(C)C)cc2N)cc1	50.4% (active)
Fc1ccc(N2N=C(c3cccs3)CC2c2ccco2)c(F)c1 (configuration not stated)	15.7%
COc1ccc(C2=NO[C@@H]3C(=O)N(Cc4ccccc4)C(=O)[C@H]23)cc1OC	47%
Cc1ccc(C(=O)NNC(=O)OC(C)(C)C)c(Cl)c1	1.9%
CCOc1ccc(CN2CCCN(C)CC2)cc1	-7.8%
COc1cc(C2C(C#N)=C(N)Oc3n[nH]c(-c4ccccn4)c32)cc(OC)c1OC (configuration not stated)	-6.2%
Cc1ccccc1CSc1nnc(-c2ccccn2)n1N	-28.8%
COc1ccc(-c2cc(C(F)(F)F)nc(S(C)(=O)=O)n2)cc1OC	4.2%
O=C(OCCO)c1cc(Cl)c(C(=O)OCCO)cc1Cl	48.4%
O=C(Nc1ccon1)c1sc2ccccc2c1Cl	-23.1%
Cc1nc2ccc(NC(=O)C(F)(F)F)cc2o1	4.8%
CSc1ccc(S(=O)(=O)NCc2ccc(Cl)cc2)cc1	-49.2%
Cc1ccc(S(=O)(=O)N2CCN(S(=O)(=O)N3CCOCC3)CC2)cc1	-55.7%
O=C(COC(=O)c1ccccc1C(=O)c1ccccc1)c1ccco1	90.4% (active)
COC(=O)C1C(=O)c2c([nH]c(C(=O)OCCSC)c2C)CC1C (configuration not stated)	32.8%
Nc1c(-c2ccc(F)cc2)cnc2ncnn12	-25.1%
CCOc1ccc(Cn2nnc(C(=O)NCc3ccccc3)c2N)cc1	-2.2%
CCOC(=O)CSc1nnc(-c2cccc(Br)c2)o1	-12.3%
COc1cc(NS(=O)(=O)c2ccc(N/C=C(\C=O)c3nc4cc(Cl)ccc4o3)cc2)nc(OC)n1	39.2%
Cc1ccc(C(=O)Nc2ccc3c(c2)OCO3)cc1S(=O)(=O)N1CCCCC1	93.3% (active)
CC(=O)N1CCN(CCN=CC2=C(O)CC(C)(C)CC2=O)CC1	4%
O=C(Cc1ncc(C(F)(F)F)cc1Cl)Nc1cccc(Br)c1	24.9%
O=C(CCS(=O)(=O)c1cccc2nonc12)NCCc1ccccc1Cl	37.9%

Compound	inhibition
CCCc1nc2ccccc2c(=O)n1NC(=O)c1c(O)c2ccccc2[nH]c1=O	60.6% (active)
O=C(NCc1cn2ccsc2n1)Nc1cccc(Cl)c1	-17.8%
O=C1Nc2cc(Cl)c(Cl)cc2N(O)N1c1cc(Cl)cc(Cl)c1	89.3% (active)
COC(=O)CCSc1nccn1Cc1ccccc1	10.8%
O=S(=O)(/N=C(/Nc1ccccn1)c1ccccc1)c1ccc(Cl)cc1	29%
CC(=O)Cc1nsc(NC(=O)c2ccc(COc3ccc(C)cc3)o2)n1	64.4% (active)
Clc1ccccc1CSc1nnc(-c2ccco2)c(-c2ccco2)n1	38.8%
Cc1ccc2cc(CCNC(=O)c3ccc4c(c3)OCO4)c(=O)[nH]c2c1	31.9%
Cc1cc(=O)[nH]c(SCc2cccc(F)c2)n1	23.7%
CCOC(=O)/C=c1\s/c(=C\c2ccccc2OC)c(=O)n1CC(=O)N1CCOCC1	2%
CCOC(=O)C1=C(C)NC2=C(C(=O)CC(C)(C)C2)C1c1ccsc1 (configuration not stated)	39.8%
CCN1C(=O)/C(=C2/Sc3ccccc3N2CCCS(=O)(=O)O)SC1=S	7%
O=C(CCc1ccc(S(=O)(=O)N2CCOCC2)cc1)Nc1ccc2ccccc2c1	55.3% (active)
COc1ccc(CCNC(=O)c2cc(-c3ccc4c(c3)OCO4)on2)cc1OC	6.7%
O=C(c1c(Cl)nc2sccn12)N1CCCc2ccccc21	28.1%
O=S(=O)(Nc1nccs1)c1ccc2c(c1)OCCO2	-23.3%
CC(=O)c1cccc(NC(=O)c2ccncc2)c1	68.3% (active)
CCC(=O)Nc1ccc(C(=O)Nc2cc(C)on2)cc1	8.5%
Cn1c2c(c(=O)n(C)c1=O)C(c1ccc(O)cc1)Nc1ccccc1O2 (configuration not stated)	19.1%
CCOC(=O)CN1C(=O)C(O)(CC(=O)c2ccccn2)c2ccccc21 (configuration not stated)	26%
CS(=O)(=O)Nc1ccc(C(=O)N2CCCC2)cc1	17.2%
Cc1ccc2c(CSc3nncs3)cc(=O)oc2c1	67% (active)
COCCn1c(CN(Cc2ccccc2)Cc2ccccc2)nc2c1c(=O)n(C)c(=O)n2C	96.4% (active)
COC(CNC(=O)Cn1ncc2ccsc2c1=O)OC	-15.8%
COC(=O)c1ccc(NC(=O)CSc2nnc(CNc3ccc(OC)cc3)n2C)cc1	34%

Compound	inhibition
CCCCc1nc2ccccc2c(=O)n1NC(=O)c1c(O)c2cccc3c2n(c1=O)CC3	20.8%
Clc1ccc(Cn2ncc3c(NCc4cccnc4)ncnc32)cc1	49.7%
O=[N+]([O-])c1c(NCCO)cc(Sc2nc3ccccc3s2)c2nonc12	12.3%
CC(C)=C1SC(N2CCN(c3cccc(C)c3)CC2)=NC1=O	-36.8%
CC(C)c1nc2oc3c(N4CCN(C)CC4)ncnc3c2c2c1CCC2	24%
CCc1ccc(CNC(=O)CCc2nc(-c3cccs3)no2)cc1	70.4% (active)
Cc1ccc2nc(S(=O)(=O)O)[nH]c2c1	-11.8%
CCOC(=O)C1CCN(C(=O)C2CCN(S(=O)(=O)N3CCCC3)CC2)CC1	20.7%
O=C(/C(=N\O)n1cncn1)c1ccc(Br)cc1Br	34.9%
O=C(CSc1nnnn1-c1ccc2c(c1)CCC2)Nc1ccc2c(c1)OCCO2	0.6%
CCOC(=O)c1csc(NC(=O)c2ccc(S(=O)(=O)N3CCCC3)cc2)n1	-12.7%
O=C(Nc1ccccc1)Nc1ccccc1C(=O)NCc1ccco1	88.1% (active)
CCOc1ccc(NC(=O)N(CCC(C)C)C(C)c2ccco2)cc1 (configuration not stated)	43.6%
COc1ccc(Oc2c(Cl)cnn(-c3ccccc3)c2=O)cc1	18.9%
Cc1ccc(C(=O)O)cc1S(=O)(=O)NCC1CCCO1 (configuration not stated)	5.8%
CCOC(=O)Cn1c(=O)oc2cc(S(=O)(=O)NCC3CCCO3)ccc21 (configuration not stated)	11.7%
C=CCOC(=O)C1=C(C)NC(C)=C(C(=O)OCC=C)C1c1cccs1	96.8% (active)
CCCOP(=O)(c1ccc(N(C)C)cc1)C(O)c1cc(OC)c(OC)c(OC)c1 (configuration not stated)	-3.1%
CC(=O)Nc1cccc(/C(C)=N/NC(=O)c2ccccc2Cl)c1	0.2%
C/C(=C\C(=O)c1cccnc1)Nc1ccc(C)c(C)c1	12.9%
CC(c1ccco1)N(C(=O)Nc1ccccc1)C1CCCCC1 (configuration not stated)	81.3% (active)
CCC1CCCCN1CCNC(=O)c1[nH]c(C)c(C(C)=O)c1C (configuration not stated)	9.6%
CCc1c(C)sc(NC(=O)c2ccc(Br)o2)c1C(=O)OC	-40.5%
CCOC(=O)c1cc2cc(C)ccc2[nH]1	13.9%
Brc1ccc(OCCn2ccnc2)cc1	72.1% (active)

Compound	inhibition
Cc1ccc(S(=O)(=O)C(C#N)c2nc3ccccc3nc2N2CCCC2)cc1C (configuration not stated)	93.4% (active)
O=C(Nc1ccc2c(c1)OCO2)C1CC(c2c(F)cccc2Cl)=NO1 (configuration not stated)	-159%
Cc1ccc(C)c(N2CCN(S(=O)(=O)c3ccc4c(c3)oc(=O)n4C)CC2)c1	88.4% (active)
COc1ccccc1Cc1nc(-c2ccc(C)cc2)no1	7.1%
CCN(CC)CCNC(=O)CCCCCn1c(=O)[nH]c2cc(C(=O)OC)ccc2c1=O	2.6%
CCC(C(=O)Nc1ncccn1)(C(F)(F)F)C(F)(F)F	-8.6%
Clc1ccc(-c2nnc(-c3ccccc3)nc2N2CCSCC2)cc1	59.2% (active)
O=C1CCc2cc(S(=O)(=O)N3CCC(C(=O)NCc4ccccc4Cl)CC3)ccc2N1	24.7%
CC(=O)Nc1ccc(N2C(=O)C3C4CC(=O)C(c5ccccc54)C3C2=O)cc1 (configuration not stated)	-8.5%
CCN1CCN(C(c2cccnc2)c2cc(Cl)c3cccnc3c2O)CC1 (configuration not stated)	29.8%
COc1ccc(N(CCC#N)S(=O)(=O)c2ccc(Cl)cc2)cc1	19.8%
CCOCCCNC(=O)C(NC(=O)c1ccc(=O)[nH]c1)c1ccc(Cl)cc1 (configuration not stated)	2.5%
O=C(CN1CCN(S(=O)(=O)c2ccc(F)cc2)CC1)Nc1ccccc1F	40.4%
NNC(=O)C1CCCn2c1nc1sc3c(c1c2=O)CCCC3 (configuration not stated)	21.6%
Cc1ccc(Cn2c(C)nc3c(c2=O)c2nc4ccccc4nc2n3Cc2ccco2)cc1	47.7%
O=C(NCCN1CCOCC1)c1c(F)c(F)c(F)c(F)c1F	-21.8%
CCCn1c(SCC(=O)Nc2c(C)cccc2C)nnc1C(C)C	4.1%
COn1c(=O)c(=O)n(OC)c2ccccc21	3.2%
Cc1ccn2cc(C(=O)NC3CCN(Cc4ccccc4)CC3)nc2c1	16.4%
C=CCn1c(COc2ccccc2F)nnc1SCC(=O)N1CC(=O)Nc2ccccc21	12.5%
CCOc1ccc2nc(NC(=O)CSc3nc4c(c(=O)n(C)c(=O)n4C)n3CC)sc2c1	52.2% (active)
CC(=O)Oc1ccc(C)cc1N1C(=O)c2ccc(C(=O)O)cc2C1=O	-17.9%
